Out of some 85,000 compounds screened, about 35 (0.04%) were called active.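 How the source made its calls: active means viability drop by adding the cancer drug above about 55%, with treated viability meeting a 40% cutoff (limit read from the data); inactive means the rest, inconclusive results apart.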 Only a selection was taken, and actives are over-represented in it overall.
Assay: reversal of MRP1-mediated doxorubicin resistance, primary screen, H69AR cells, doxorubicin co-treatment (AID 602);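 on differential viability (reversal): larger differential means the compound sensitizes cells more to doxorubicin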
Conditions: CellTiter-Glo, 72 h, at 10 µM; for differential viability (reversal): stronger effect = higher value
[1] = H69AR cells + 2 uM doxorubicin, measured here: viability with 2 uM doxorubicin, stronger effect = lower value
[2] = H69AR cells, measured here: cytotoxicity without doxorubicin

Row | SMILES | differential viability (reversal) (H69AR cells + 2 uM doxorubicin) | viability [1] | viability [2]
1 | CC(=O)Nc1ccc(N2C(=O)CCC2=O)cc1C | -10.5% (inactive) | 86.7% | 76.2%
2 | Cc1cccc2c(=O)n3c(nc12)CCCCC3 | 7.51% (inactive) | 83.8% | 91.3%
3 | Cc1ccc(F)c(NC(=O)CCc2ccccc2)c1 | 2.31% (inactive) | 95.5% | 97.8%
4 | COc1ccc(Nc2nc(=O)[nH]nc2C)cc1 | -5.85% (inactive) | 101% | 95.5%
5 | O=C(NCc1ccco1)C1(c2ccc(Cl)cc2)CCCC1 | -5.04% (inactive) | 102% | 96.8%
6 | Nn1c(SCC(=O)NC2CCCC2)nnc1-c1ccccc1F | 13.3% (inactive) | 88.7% | 102%
7 | CCOc1cc2[nH]c(=S)n(CCN3CCCCC3C)c(=O)c2cc1OCC (stereo not given) | 3.92% (inactive) | 78.5% | 82.5%
8 | CCCCC(C(=O)OCC(=O)c1ccc(OC)cc1)N1C(=O)c2ccccc2C1=O (stereo not given) | -8.79% (inactive) | 104% | 95%
9 | COc1ccc(-n2c(C)csc2=S)cc1 | -2.75% (inactive) | 89.3% | 86.6%
10 | Cc1ccccc1N1CCN(CCCOc2ccc3c(C)cc(=O)oc3c2)CC1 | -14.1% (inactive) | 72.8% | 58.7%
11 | Cc1nnc(NCCO)c2ccccc12 | 7.47% (inactive) | 82.3% | 89.8%
12 | CCOC(=O)C(C)Sc1nc2ccccc2c(=O)n1CC1CCCCC1 (stereo not given) | 7.81% (inactive) | 74.6% | 82.4%
13 | COc1cccc(OCc2cc(/C=N/NC(=O)c3nc(Cl)c(Cl)c(N)c3Cl)ccc2OC)c1 | -32.4% (inactive) | 52.1% | 19.7%
14 | Cc1nnc(SCC(=O)Nc2ncc3c(n2)CC(C)(C)CC3=O)s1 | 16.1% (inactive) | 79.2% | 95.3%
15 | O=C(CN1CCCCCC1)N1c2ccccc2Sc2ccc(C(F)(F)F)cc21 | -13.5% (inactive) | 50.3% | 36.8%
16 | CCOC(=O)C1=C(CSc2nnnn2C)N(C)C(=O)NC1c1ccccc1 (stereo not given) | 12.1% (inactive) | 81% | 93.1%
17 | CC(C)(CNC(=O)c1cc(=O)[nH]c2ccccc12)N1CCOCC1 | 3.32% (inactive) | 97.6% | 101%
18 | Cc1ccc2cc(CCNC(=O)c3ccc4c(c3)OCO4)c(=O)[nH]c2c1 | -5.04% (inactive) | 84.9% | 79.8%
19 | O=C(NCCOc1ccccc1)c1ccccc1 | -3.69% (inactive) | 95.1% | 91.4%
20 | CCOC(=O)c1cnn(Cc2ccccc2Cl)c1N | 4.58% (inactive) | 91.6% | 96.2%
21 | Cc1ccc(CN(N=Nc2nonc2N)c2nonc2N)c(C)c1 | 2.63% (inactive) | 76.9% | 79.6%
22 | Cc1cc2nnc(SCC(=O)N3CCN(c4ccccc4)CC3)n2c(N)n1 | -1.47% (inactive) | 65.8% | 64.4%
23 | COC(=O)c1sccc1NC(=O)CCC1CCCC1 | 11.8% (inactive) | 81.7% | 93.5%
24 | C=CCn1c(SCC(=O)c2ccc(Br)cc2)nnc1C(C)NC(=O)Cc1ccc(OC)cc1 (stereo not given) | 22.5% (inactive) | 49.3% | 71.8%
25 | CCOc1ccc(N=Cc2c(O)n(-c3cccc(C)n3)c(=O)c3ccccc23)cc1 | 10.8% (inactive) | 80.7% | 91.4%

Row | SMILES | differential viability (reversal) (H69AR cells + 2 uM doxorubicin) | viability [1] | viability [2]
26 | O=C1C2C3C=CC(C4CC34)C2C(=O)N1/N=C/c1ccc(-c2ccccc2[N+](=O)[O-])o1 (stereo not given) | 16.1% (inactive) | 70.3% | 86.5%
27 | O=C(Nc1nnc(SCc2ccccc2)s1)c1ccco1 | 5.76% (inactive) | 90.2% | 96%
28 | CCOc1ccc2c(c1)C(c1ccc(C)cc1)=NNC(c1ccc(C)cc1)=N2 | -43% (inactive) | 64% | 21%
29 | COc1c(F)c(F)c(C(=O)O)c(Nc2ccccc2C)c1F | 3.75% (inactive) | 94.8% | 98.5%
30 | Nc1ccc(-n2nncc2-c2ccco2)cc1 | 59.2% (active) | 39.6% | 98.8%
31 | COC(=O)C1=C(Nc2ccc(OC)cc2)C=C(C)C(C(=O)OC)C1c1ccc(C)cc1 (stereo not given) | -22.3% (inactive) | 77.8% | 55.6%
32 | Cc1cccc(C)c1OC(=O)CSc1nnc(-c2ccccc2)o1 | 9.93% (inactive) | 88.5% | 98.4%
33 | Cn1c(SCC(=O)C(C)(C)C)nnc1-c1ccccn1 | 3.29% (inactive) | 95% | 98.3%
34 | Cc1nnc(OCC(=O)NCCC2=CCCCC2)c2ccccc12 | -0.56% (inactive) | 101% | 101%
35 | CCc1ccc(CNC(=O)C2CC(=O)N(CCc3ccc(C)cc3)C2)cc1 (stereo not given) | 1.99% (inactive) | 97.6% | 99.5%
36 | CCN(CC)CCn1c(=S)[nH]c2ncccc2c1=O | 12.4% (inactive) | 88.8% | 101%
37 | O=S(=O)(N1CCCCC1)N1CCNCC1 | -0.65% (inactive) | 101% | 100%
38 | N=c1c2c3c(sc2nc2n1CCCCC2)CCCC3 | 9.08% (inactive) | 75.2% | 84.3%
39 | Cc1nnc(NC(=O)CCCOc2ccccc2)s1 | 12.8% (inactive) | 80.9% | 93.7%
40 | Cc1cc(O)cc(O)c1C(=O)Cc1cnn(-c2ccccc2)c1 | 13% (inactive) | 66.8% | 79.8%
41 | O=C(CSc1nnc(-c2cccnc2)n1CCc1ccccc1)NCc1ccccc1 | 20.9% (inactive) | 68.7% | 89.6%
42 | COc1cccc(OC)c1C(=O)Nc1ccc(N2CCCCC2)cc1 | 15% (inactive) | 90.1% | 105%
43 | Oc1ccccc1CNc1ncc(Br)cc1Br | -9.74% (inactive) | 83.2% | 73.5%
44 | Cc1cccc(OCCCC(=O)Nc2ccc(S(=O)(=O)N3CCCC3)cc2)c1 | 6.98% (inactive) | 82.2% | 89.2%
45 | Cc1cccc(N2CCN(C(c3ccc(N(C)C)cc3)c3nnnn3C(C)(C)C)CC2)c1C (stereo not given) | 2.35% (inactive) | 81% | 83.3%
46 | CCCOn1c(-n2nc(C)cc2C)nc2ccccc2c1=O | 4.29% (inactive) | 89.5% | 93.8%
47 | O=C(c1ccc(Cl)c(Cl)c1)N1CCCC1 | -4.92% (inactive) | 100% | 95.3%
48 | COc1ccc(CCNS(=O)(=O)c2ccc(Cl)s2)cc1OC | 13.7% (inactive) | 79.3% | 93%
49 | COc1ccc(N2CCN(C(=O)CCc3nc(-c4ccc(C)cc4)no3)CC2)cc1 | 16.8% (inactive) | 81.6% | 98.4%
50 | CC(c1ccco1)N(C(=O)Nc1ccccc1)C1CCCCC1 (stereo not given) | 8.57% (inactive) | 69.1% | 77.7%

Row | SMILES | differential viability (reversal) (H69AR cells + 2 uM doxorubicin) | viability [1] | viability [2]
51 | CC(C)CC(N=C1NC(C)(C)Cc2ccccc21)C(=O)O (stereo not given) | 9.71% (inactive) | 98.6% | 108%
52 | Cc1nc2ccccc2n1C(=O)N1CCOCC1 | -2.57% (inactive) | 85.1% | 82.5%
53 | COCCCNC(=O)CN1CCN(Cc2ccccc2Cl)C1=O | 11.7% (inactive) | 86.8% | 98.5%
54 | O=C(Nc1ccc2oc(-c3ccc4ccccc4c3)nc2c1)c1cccs1 | -0.32% (inactive) | 2.97% | 2.65%
55 | CCOC(=O)CSc1nc2ccc(C)cc2[nH]1 | 2.1% (inactive) | 87.3% | 89.4%
56 | CCN(CC)C(=O)CN(c1cccc(OC)c1)S(=O)(=O)c1ccc(C)cc1 | -12.4% (inactive) | 94.7% | 82.3%
57 | Cc1ccc(NC(=S)NC(NC(=O)Cc2cccc3ccccc23)C(Cl)(Cl)Cl)cc1 (stereo not given) | 0.19% (inactive) | 0.8% | 0.99%
58 | CCCC(C)C(=O)Nc1ccc(NC(C)=O)cc1 (stereo not given) | 22.1% (inactive) | 80.5% | 103%
59 | CCOC(=O)N1CCC(Nc2c(NCCCN3CCN(CC)CC3)c(=O)c2=O)CC1 | 2.1% (inactive) | 109% | 112%
60 | Cn1ccs/c1=N\S(=O)(=O)c1ccc(C(C)(C)C)cc1 | 11.8% (inactive) | 77.6% | 89.4%
61 | CC(CO)N1CCS(=O)(=O)CC1 (stereo not given) | 9.77% (inactive) | 83.8% | 93.6%
62 | O=C(NCc1ccco1)c1ccc(Cn2c(=O)c3sccc3n(Cc3ccc(F)cc3)c2=O)cc1 | 11.8% (inactive) | 70.9% | 82.7%
63 | Cc1cc(C(=O)Nc2ccccc2N2CCOCC2)c2ccccc2n1 | -7.84% (inactive) | 75.7% | 67.9%
64 | O=C(COC(=O)c1n[nH]c2ccccc12)NCc1ccccc1 | 1.28% (inactive) | 95.4% | 96.7%
65 | Cn1c(=O)c2c(SCC(=O)N3CCOCC3)nc(C3CC3)nc2n(C)c1=O | -2.72% (inactive) | 84.5% | 81.8%
66 | Cc1[nH]n(-c2ccc([N+](=O)[O-])cc2)c(=O)c1C=NCCN1CCN(C(=O)c2ccccc2F)CC1 | -1.07% (inactive) | 40.5% | 39.4%
67 | CCC(=O)NC(Nc1cc(C)ccn1)(C(F)(F)F)C(F)(F)F | 7.06% (inactive) | 92% | 99%
68 | CC(c1ccccn1)N(CCN(C)C)C(=S)Nc1ccccc1F (stereo not given) | 16.9% (inactive) | 100% | 117%
69 | Cc1ccc(C(=O)N/N=C/c2sc(=O)n(Cc3cccc(C(=O)O)c3)c2Cl)cc1 | -5.62% (inactive) | 92.7% | 87.1%
70 | COC(=O)/C(NC(C)=O)=C(\C)c1ccc(Cl)cc1 | -15.7% (inactive) | 118% | 102%
71 | CCC(C)NC(=O)c1cc(Cl)ccc1OC (stereo not given) | 6.89% (inactive) | 83.6% | 90.5%
72 | CCC(O)CNc1nc(-n2nc(C)cc2C)nc2sc3c(c12)CC(C)(C)OC3 (stereo not given) | -4.15% (inactive) | 48.8% | 44.6%
73 | COc1cc(OC)nc(NC(=O)CCl)n1 | 4.9% (inactive) | 93.8% | 98.7%
74 | CCOc1cccc(C(=O)Nc2nnc(-c3cccs3)s2)c1 | -41.2% (inactive) | 103% | 62.1%
75 | O=C(CN1CCSCC1)N/N=C/c1ccc(F)cc1 | 8.43% (inactive) | 90.1% | 98.5%

— PubChem BioAssay AID602 (SRMLSC, 2007)
